Here are results for 15 compounds from PubChem BioAssay (Tox21).

Results filed as inconclusive are left out. Active and inactive are the calls of the source. Unless noted, calls follow the shape of the dose curve; as a rule, active = well fitted curve in the direction sought with a large enough effect in the repeat runs; inconclusive = weak or mixed curves; inactive = no such curve, though single readings can be large; an effect the other way counts as inactive or inconclusive.

The nature of assay [1]: qHTS assay for small molecules that induce genotoxicity in human embryonic kidney cells expressing luciferase-tagged ATAD5 (AID 651632). Also: nearly all actives have a fitted effect of over 15% in size. The essentials:
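HEK293T cells carrying luciferase-tagged ATAD5 were given compound or DMSO vehicle and incubated 16 hr at 37C, 5% CO2. Luciferase activity was read after 30 min at room temperature with Amplite; a rise signals genotoxic stress.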
(In general: In qHTS, concentration-response curves come from the screen itself.)

Assay [2] is described as follows: qHTS assay for small molecule agonists of the p53 signaling pathway - cell viability (AID 651633; calls by dose curve;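 also: p53RE-bla HCT reporter cells with a stable beta-lactamase p53 reporter; nearly all actives have a fitted effect of over 30% in size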). The essentials: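 Viability counter-read: CellTiter-Glo luminescence (30 min, room temperature) in the same p53RE-bla plates. These plates had been exposed to compounds for 16 h at 37 C.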
Assay [3] in a line: qHTS assay for small molecules that induce genotoxicity in human embryonic kidney cells expressing luciferase-tagged ATAD5 - cell viability (AID 651634; calls by dose curve; also: nearly all actives have a fitted effect of over 25% in size). The method in brief:
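HEK293T cells carrying luciferase-tagged ATAD5, 2,000 cells/well, exposed to compound for 15.5 hr at 37C. Viability read as live-cell protease activity by CellTiter-Fluor fluorescence after 30 min at 37C.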

Assay [4] is described as follows: qHTS assay for small molecule disruptors of the mitochondrial membrane potential - cell viability (AID 720634; calls by dose curve;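 also: human HepG2 liver cancer cells; nearly all actives have a fitted effect of over 20% in size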). The method in brief: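 HepG2 cells, 2,000 per well, attached overnight, then treated 1 hr at 37 C, 5% CO2. Viability read as ATP by CellTiter-Glo luminescence after 30 min at room temperature. Read in the same wells as the m-MPI membrane-potential dye assay.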

The nature of assay [5]: qHTS assay for small molecule disruptors of the mitochondrial membrane potential (AID 720635). Also: potency is read from the fitted curve at half-maximal effect. The essentials: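 Mitochondrial membrane potential tracked with Mito-MPS dye, red aggregates (ex 540/em 590 nm) against green monomers (ex 490/em 535 nm). Compound treatment 1 hr at 37C, dye 30 min in HepG2.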
Assay [6] can be described thus: qHTS assay to test for compound auto fluorescence at 590 nm (red) in HepG2 cells (AID 720674). The method in brief: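 Red autofluorescence (Ex/Em 540/590 nm, Rose Bengal sodium equivalents) was measured in HepG2 cells, 2,000 per well in MEM plus 10% FBS, plated overnight at 37 C. Readings were taken 1 hr after adding 23 nL compound or DMSO, at 37 C and 5% CO2.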
Assay [7] can be described thus: qHTS assay to test for compound auto fluorescence at 535 nm (green) in HepG2 cells (AID 720675).
Assay [8] is described as follows: qHTS assay to test for compound auto fluorescence at 460 nm (blue) in HEK293 cells (AID 720678). The essentials:
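Triamterene serves as the blue fluorophore standard. Compound signal at 405/460 nm is read in HEK293 wells (2,000 cells, 10% dialyzed FBS) after overnight treatment at 37C.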

The nature of assay [9]: qHTS assay to test for compound auto fluorescence at 590 nm (red) in HEK293 cells (AID 720679). The method in brief:
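We plated HEK293 cells in 10% dialyzed FBS medium, let them adhere for 4-5 hr, then added 23 nL compound. Overnight at 37C and 5% CO2 preceded fluorescence measurement at 540/590nm.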

A short description of assay [10]: qHTS assay to test for compound auto fluorescence at 535 nm (green) in HEK293 cells (AID 720680).
Assay [11] in a line: qHTS assay to test for compound auto fluorescence at 460 nm (blue) in HEK293 cell free culture (AID 720681). The essentials:
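Blue fluorescence (Ex 405/Em 460 nm, triamterene-equivalent) was read immediately after pin transfer of compound or DMSO into medium (DMEM, 10% FBS) without cells.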

Assay [12] can be described thus: qHTS assay to test for compound auto fluorescence at 535 nm (green) in HEK293 cell free culture (AID 720682). The essentials: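 Steps: dispense DMEM/10% FBS into empty wells; pin in compound or DMSO; measure fluorescence at 485/535 nm. Values are fluorescein equivalents.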
Assay [13] is described as follows: qHTS assay to test for compound auto fluorescence at 590 nm (red) in HEK293 cell free culture (AID 720683). The method in brief: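 Red-channel autofluorescence of compounds in culture medium (DMEM, 10% FBS), no cells, measured at 540/590 nm. Rose Bengal sodium is the reference fluorophore for equivalence.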
Assay [14] in a line: qHTS assay to test for compound auto fluorescence at 590 nm (red) in HepG2 cell free culture (AID 720684). The essentials: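 Steps: dispense MEM/10% FBS medium, no cells; pin compound or DMSO vehicle; read red channel, Ex/Em 540/590 nm. Output given as Rose Bengal sodium equivalents.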
The nature of assay [15]: qHTS assay to test for compound auto fluorescence at 460 nm (blue) in HepG2 cell free culture (AID 720685). The essentials:
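Compound (23 nL) or DMSO pinned into cell-free MEM with 10% FBS; blue fluorescence read at 405/460 nm excitation/emission, expressed as auto-fluorescence equivalency to triamterene.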

Assay [16] can be described thus: qHTS assay to test for compound auto fluorescence at 535 nm (green) in HepG2 cell free culture (AID 720686).
The nature of assay [17]: qHTS assay to test for compound auto fluorescence at 460 nm (blue) in HepG2 cells (AID 720687). The method in brief: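 Blue-channel autofluorescence (Ex/Em 405/460 nm, triamterene-equivalent) was measured after 1 hr compound exposure at 37 C, 5% CO2. Cells were HepG2, plated overnight at 37 C in MEM plus 10% FBS.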
Assay [18] has as its target Glucocorticoid receptor (Homo sapiens) (UniProt P04150). The assay is described as follows: qHTS assay to identify small molecule agonists of the glucocorticoid receptor (GR) signaling pathway (AID 720691; active = well fitted activation curve with a large enough effect in the signal ratio in the repeat runs, not every such curve was filed as active; the % refers to the signal ratio). As to conditions: GR-bla HeLa, beta-lactamase reporter ratio, 18 h; activation: at 62.4 µM (top of the series) unless noted. The method in brief:
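GR-bla HeLa cells carrying a GRE-driven beta-lactamase reporter, exposed to compounds for 18 h at 37 C. Reporter activation read as fluorescence after 2 h with LiveBLAzer B/G FRET substrate at room temperature.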

The nature of assay [19]: qHTS assay for small molecule agonists of the p53 signaling pathway (AID 651631; calls by dose curve; also: nearly all actives have a fitted effect of over 15% in size; also: potency is read from the fitted curve at half-maximal effect). The essentials: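 HCT-116 p53RE-bla reporter line, 16 h compound treatment at 37 °C, then fluorescence after 2 h with B/G FRET substrate.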
Assay [20] deals with Glucocorticoid receptor (Homo sapiens) (UniProt P04150). The assay is described as follows: qHTS assay to identify small molecule antagonists of the glucocorticoid receptor (GR) signaling pathway (AID 720692; active = well fitted inhibition curve with a large enough effect in the signal ratio in the repeat runs, not every such curve was filed as active; the % refers to the signal ratio). The method in brief:
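GR-bla HeLa cells carrying a GRE-driven beta-lactamase reporter received compound after 4 h plating, then dexamethasone (5 nM final). After 18 h at 37C, the FRET substrate was loaded for 2 h at room temperature and fluorescence read.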

Sequence of Glucocorticoid receptor (Homo sapiens) (P04150 whole entry, looked up): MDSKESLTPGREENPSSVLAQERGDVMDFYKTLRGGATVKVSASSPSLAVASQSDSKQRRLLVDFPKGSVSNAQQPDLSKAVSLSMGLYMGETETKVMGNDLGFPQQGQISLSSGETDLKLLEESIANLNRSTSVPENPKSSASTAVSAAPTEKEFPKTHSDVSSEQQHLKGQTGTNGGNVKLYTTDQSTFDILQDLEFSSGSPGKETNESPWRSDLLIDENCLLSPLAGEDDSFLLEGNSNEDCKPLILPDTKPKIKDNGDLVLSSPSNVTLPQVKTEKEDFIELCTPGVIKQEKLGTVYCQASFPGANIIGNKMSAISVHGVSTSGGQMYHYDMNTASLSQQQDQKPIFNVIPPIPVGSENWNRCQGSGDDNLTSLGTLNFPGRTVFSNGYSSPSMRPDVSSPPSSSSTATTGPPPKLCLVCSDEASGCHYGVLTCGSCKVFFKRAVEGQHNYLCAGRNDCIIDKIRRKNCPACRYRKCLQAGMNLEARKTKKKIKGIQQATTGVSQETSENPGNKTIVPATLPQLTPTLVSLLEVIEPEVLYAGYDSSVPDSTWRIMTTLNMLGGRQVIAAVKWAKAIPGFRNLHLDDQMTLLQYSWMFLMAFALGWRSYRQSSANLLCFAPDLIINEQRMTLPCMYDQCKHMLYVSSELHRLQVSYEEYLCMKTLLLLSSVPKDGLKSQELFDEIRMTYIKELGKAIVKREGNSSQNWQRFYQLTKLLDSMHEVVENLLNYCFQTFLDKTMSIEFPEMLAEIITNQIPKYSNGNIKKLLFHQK

Regarding `C[N+]1(C)CCC(OC(=O)C(O)(c2ccccc2)C2CCCC2)C1` (centres undefined), the Potency result in assay [1], in [2], in assay [3], in [4], in assay [5] and in assay [6] was “inactive” each time. Moreover, the Potency entry in assay [7], in assay [9], in assay [13], in [14], in assay [16] and in [18] was “inactive” each time. Moreover, the compound was called inactive in [8], in [10], in assay [11], in assay [12], in assay [15] and in assay [17].

As to `C=CC(=O)OCCOc1ccccc1`, the Potency in [19] is 68.5 µM (active). For the same compound, the Potency entry in [3], in [4], in [6], in [7], in assay [9] and in assay [14] was “inactive” throughout. For the same compound, the Potency result in [16] and in assay [18] was “inactive” in each case. The call in assay [8], in [10], in [11], in [15] and in [17] was inactive.

As to `CCOC(=O)C(F)(F)F`, the Potency result in assay [1], in assay [2], in assay [3], in assay [4], in assay [6] and in [7] was “inactive” throughout. Also, the Potency entry in assay [9], in assay [13], in assay [14], in assay [16], in assay [18] and in assay [20] was “inactive” in each case. In addition, the outcome in assay [8], in [10], in [11] and in assay [17] was inactive.

Take `CCC(C)O` (centres undefined): the Potency entry in assay [19], in assay [2], in [3], in assay [6], in [7] and in [9] was “inactive” throughout. In addition, the Potency entry in assay [13], in assay [14], in assay [16], in assay [18] and in assay [20] was “inactive” throughout. In addition, the result in [10], in assay [11], in [12], in assay [15] and in assay [17] was inactive.

Turning to `CC(=O)c1cccc([N+](=O)[O-])c1`, the Potency entry in assay [19], in assay [2], in [4], in assay [5], in [6] and in assay [7] was “inactive” throughout. For the same compound, the Potency entry in [9], in assay [13], in assay [14], in assay [16], in [18] and in [20] was “inactive” in each case. Moreover, the compound was called inactive in assay [8], in assay [10], in [11], in assay [12], in [15] and in assay [17].

`CC(=O)[O][Al]`: the Potency result in assay [19], in [2], in assay [3], in assay [4], in [6] and in assay [7] was “inactive” in each case. For the same compound, the Potency result in assay [9], in [13], in [14] and in assay [16] was “inactive” each time. For the same compound, the call in assay [8], in assay [10], in [11], in assay [12], in [15] and in assay [17] was inactive.

In the case of `CCOc1ccc(O)cc1`, the Potency result in [19], in assay [2], in assay [3], in [4], in assay [5] and in assay [9] was “inactive” each time. The Potency result in assay [13], in assay [14], in [16] and in [18] was “inactive” each time. In addition, the outcome in [8], in [10], in assay [11], in assay [12] and in assay [17] was inactive.

As for `CCCCO`, the Potency entry in assay [19], in assay [2], in assay [3], in [5], in assay [6] and in assay [7] was “inactive” each time. The Potency entry in [9], in assay [14] and in assay [16] was “inactive” in each case. Also, the compound was called inactive in assay [8], in assay [10], in [11], in assay [12], in [15] and in assay [17].

As for `Cc1oc2c(NC(=O)c3c(Cl)cccc3Cl)cccc2c1C(C)(C)O`, the Potency result in assay [19], in assay [1], in assay [6], in assay [9], in assay [13] and in assay [14] was “inactive” in each case. The Potency entry in assay [16] is “inactive”. The result in assay [8], in assay [10], in assay [11], in [12] and in [17] was inactive.

For `CCCCCCCC/C=C\CCCCCCCC(=O)OCC`, the Potency result in [1], in [2], in assay [3], in assay [4], in [5] and in [6] was “inactive” in each case. Also, the Potency result in [9], in assay [13], in assay [14], in assay [16] and in assay [18] was “inactive” each time. For the same compound, the compound was classed as inactive in [8], in assay [10], in assay [12], in assay [15] and in assay [17].

Take `CCCCCCCC#N`: the Potency entry in [1], in assay [2], in assay [3], in assay [4], in [5] and in assay [6] was “inactive” each time. The Potency result in assay [7], in assay [9], in assay [14], in assay [16], in [18] and in assay [20] was “inactive” throughout. Besides, the outcome in assay [8], in [10], in [11], in assay [12], in [15] and in [17] was inactive.

Take `CCO[Si](CCCCl)(OCC)OCC`: the Potency result in assay [1], in [2], in [3], in assay [4], in assay [6] and in assay [7] was “inactive” each time. In addition, the Potency entry in [9], in [13], in assay [14], in assay [16], in assay [18] and in assay [20] was “inactive” throughout. In addition, the Potency in [5] was 48.1 µM (active). Moreover, the compound was called inactive in assay [8], in assay [10], in [11], in assay [15] and in assay [17].

For the compound `O=C(OCCc1ccccc1)c1ccccc1`, the Potency entry in assay [19], in [2], in [3], in assay [4], in [5] and in assay [6] was “inactive” each time. For the same compound, the Potency result in assay [7], in [9], in assay [13], in assay [14], in [16] and in assay [18] was “inactive” in each case. Besides, the call in assay [8], in [10], in [11], in [12], in [15] and in assay [17] was inactive.

In the case of `Cc1cccc(C)c1NC(=O)CN(CC(=O)O)CC(=O)O`, the Potency entry in [1], in [2], in assay [3], in [4], in assay [5] and in assay [6] was “inactive” in each case. In addition, the Potency entry in assay [7], in [9], in [13], in [14], in assay [16] and in assay [18] was “inactive” throughout. Also, the Potency result in assay [20] is “inactive”. Moreover, the compound was called inactive in assay [8], in assay [10], in [11], in [12], in [15] and in [17].

With `CCCn1cnc2c1c(=O)n(CCCCC(C)=O)c(=O)n2C`, the Potency entry in assay [19], in assay [2], in assay [3], in assay [5], in assay [6] and in assay [7] was “inactive” in each case. Besides, the Potency entry in [9], in assay [13], in [14], in [16] and in [18] was “inactive” each time. The result in assay [8], in [10], in assay [11] and in [17] was inactive.
